Results from the supplement of paper PMC11732987, “Enantioselective OTUD7B fragment discovery through chemoproteomics screening and high-throughput optimisation” (Communications Chemistry, 2025).

Assays:
Assay in all cases: log2 ratio of Biotin-Ahx-Ub-VS probe labelling (fragment/DMSO); higher = less target engagement (more negative = stronger competition), active = hit call of the paper (q ≤ 0.05, log2 ratio ≤ -1)
Settings in all cases: compound concentration: 200 uM; treatment time: 3 h
USP42 = target: T1, USP42 (UniProt Q9H9J4)
T1 sequence (whole entry): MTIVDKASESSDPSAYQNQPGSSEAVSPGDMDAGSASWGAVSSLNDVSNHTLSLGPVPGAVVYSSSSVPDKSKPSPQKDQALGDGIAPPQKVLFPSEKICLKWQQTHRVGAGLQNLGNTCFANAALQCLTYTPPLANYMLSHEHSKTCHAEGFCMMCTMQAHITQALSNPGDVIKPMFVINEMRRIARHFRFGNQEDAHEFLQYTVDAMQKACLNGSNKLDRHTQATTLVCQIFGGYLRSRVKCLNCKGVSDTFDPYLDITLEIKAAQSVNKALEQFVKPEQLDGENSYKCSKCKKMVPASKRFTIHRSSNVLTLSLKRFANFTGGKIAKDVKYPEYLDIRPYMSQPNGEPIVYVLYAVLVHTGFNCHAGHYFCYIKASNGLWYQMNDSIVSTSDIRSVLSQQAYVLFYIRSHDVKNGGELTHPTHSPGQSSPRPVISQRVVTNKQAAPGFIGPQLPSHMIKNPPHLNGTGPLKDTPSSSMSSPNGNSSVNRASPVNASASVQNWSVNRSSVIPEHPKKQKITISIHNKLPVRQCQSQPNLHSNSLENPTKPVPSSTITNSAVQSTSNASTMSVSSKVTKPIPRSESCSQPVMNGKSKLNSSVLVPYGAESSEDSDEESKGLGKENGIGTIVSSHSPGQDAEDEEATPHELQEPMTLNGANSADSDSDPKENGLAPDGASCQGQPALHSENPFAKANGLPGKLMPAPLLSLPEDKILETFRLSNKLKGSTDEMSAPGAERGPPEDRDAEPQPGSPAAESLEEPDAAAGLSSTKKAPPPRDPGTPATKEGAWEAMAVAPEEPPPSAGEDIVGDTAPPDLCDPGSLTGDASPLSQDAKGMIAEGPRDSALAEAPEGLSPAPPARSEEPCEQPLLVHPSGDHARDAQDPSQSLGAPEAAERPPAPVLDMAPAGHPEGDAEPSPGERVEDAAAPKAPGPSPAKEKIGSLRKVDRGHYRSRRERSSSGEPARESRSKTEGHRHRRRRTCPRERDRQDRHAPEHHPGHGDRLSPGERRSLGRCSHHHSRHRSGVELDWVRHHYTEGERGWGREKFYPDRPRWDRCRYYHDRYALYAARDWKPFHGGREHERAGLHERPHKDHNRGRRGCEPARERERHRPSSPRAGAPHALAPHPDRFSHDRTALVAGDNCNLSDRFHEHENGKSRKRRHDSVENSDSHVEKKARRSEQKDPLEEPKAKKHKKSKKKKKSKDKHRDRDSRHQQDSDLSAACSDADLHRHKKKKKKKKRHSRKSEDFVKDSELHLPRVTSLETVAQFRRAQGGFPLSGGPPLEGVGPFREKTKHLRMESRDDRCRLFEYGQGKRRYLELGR
How it was run: (§1)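 Fragment (200 µM) or vehicle was incubated for 3 h with triplicate HEK293T lysate samples of 495 µg, which were then treated with Biotin-Ahx-Ub-VS at 0.5 µM final for 1 h. Labelled DUBs were enriched on NeutrAvidin, digested with LysC and trypsin, and analysed by diaPASEF LC-MS/MS. Values are average log2 fragment/vehicle ratios from an unpaired t-test on global-median-normalised Spectronaut label-free quantities, using proteins with ≥2 unique peptides.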

USP46 = USP46 (UniProt P62068)
How it was run: as §1

USP47 = target: T2, USP47 (UniProt Q96K76)
T2 sequence (whole entry): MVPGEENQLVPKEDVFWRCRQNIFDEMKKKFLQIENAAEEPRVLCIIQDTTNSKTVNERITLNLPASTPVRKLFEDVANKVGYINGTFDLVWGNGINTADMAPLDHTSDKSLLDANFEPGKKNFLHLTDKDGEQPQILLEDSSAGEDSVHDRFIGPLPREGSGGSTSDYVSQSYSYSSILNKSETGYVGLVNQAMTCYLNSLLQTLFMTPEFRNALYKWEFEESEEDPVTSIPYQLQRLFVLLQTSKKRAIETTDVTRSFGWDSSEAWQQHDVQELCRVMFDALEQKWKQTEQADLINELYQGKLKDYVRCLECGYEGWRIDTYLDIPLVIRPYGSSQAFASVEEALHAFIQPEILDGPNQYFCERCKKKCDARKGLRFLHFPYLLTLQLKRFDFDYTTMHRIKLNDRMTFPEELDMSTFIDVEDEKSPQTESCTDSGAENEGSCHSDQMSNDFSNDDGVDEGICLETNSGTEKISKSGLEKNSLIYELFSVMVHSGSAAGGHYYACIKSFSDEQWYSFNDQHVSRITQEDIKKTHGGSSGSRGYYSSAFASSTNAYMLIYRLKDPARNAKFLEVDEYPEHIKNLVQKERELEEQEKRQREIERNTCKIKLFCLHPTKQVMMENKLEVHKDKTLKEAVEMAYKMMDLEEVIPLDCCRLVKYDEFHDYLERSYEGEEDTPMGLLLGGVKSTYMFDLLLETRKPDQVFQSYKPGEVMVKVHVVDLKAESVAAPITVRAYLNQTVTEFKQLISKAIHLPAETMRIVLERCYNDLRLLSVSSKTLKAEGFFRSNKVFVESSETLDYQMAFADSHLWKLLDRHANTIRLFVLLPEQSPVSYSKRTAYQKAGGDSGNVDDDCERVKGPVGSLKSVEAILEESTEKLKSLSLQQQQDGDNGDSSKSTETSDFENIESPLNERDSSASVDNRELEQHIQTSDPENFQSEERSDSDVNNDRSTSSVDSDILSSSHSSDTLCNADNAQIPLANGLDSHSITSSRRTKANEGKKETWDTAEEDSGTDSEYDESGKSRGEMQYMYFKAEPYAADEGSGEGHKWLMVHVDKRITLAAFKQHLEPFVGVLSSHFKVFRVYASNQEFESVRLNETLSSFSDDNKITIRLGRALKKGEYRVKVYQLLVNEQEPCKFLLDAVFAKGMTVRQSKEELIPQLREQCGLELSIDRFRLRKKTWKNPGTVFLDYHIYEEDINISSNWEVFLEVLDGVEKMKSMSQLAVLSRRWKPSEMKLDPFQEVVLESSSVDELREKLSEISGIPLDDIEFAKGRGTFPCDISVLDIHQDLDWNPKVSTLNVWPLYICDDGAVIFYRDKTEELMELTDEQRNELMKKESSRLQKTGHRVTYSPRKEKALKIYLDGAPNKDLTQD
How it was run: as §1

USP48 = target: T3, USP48 (UniProt Q86UV5)
T3 sequence (whole entry): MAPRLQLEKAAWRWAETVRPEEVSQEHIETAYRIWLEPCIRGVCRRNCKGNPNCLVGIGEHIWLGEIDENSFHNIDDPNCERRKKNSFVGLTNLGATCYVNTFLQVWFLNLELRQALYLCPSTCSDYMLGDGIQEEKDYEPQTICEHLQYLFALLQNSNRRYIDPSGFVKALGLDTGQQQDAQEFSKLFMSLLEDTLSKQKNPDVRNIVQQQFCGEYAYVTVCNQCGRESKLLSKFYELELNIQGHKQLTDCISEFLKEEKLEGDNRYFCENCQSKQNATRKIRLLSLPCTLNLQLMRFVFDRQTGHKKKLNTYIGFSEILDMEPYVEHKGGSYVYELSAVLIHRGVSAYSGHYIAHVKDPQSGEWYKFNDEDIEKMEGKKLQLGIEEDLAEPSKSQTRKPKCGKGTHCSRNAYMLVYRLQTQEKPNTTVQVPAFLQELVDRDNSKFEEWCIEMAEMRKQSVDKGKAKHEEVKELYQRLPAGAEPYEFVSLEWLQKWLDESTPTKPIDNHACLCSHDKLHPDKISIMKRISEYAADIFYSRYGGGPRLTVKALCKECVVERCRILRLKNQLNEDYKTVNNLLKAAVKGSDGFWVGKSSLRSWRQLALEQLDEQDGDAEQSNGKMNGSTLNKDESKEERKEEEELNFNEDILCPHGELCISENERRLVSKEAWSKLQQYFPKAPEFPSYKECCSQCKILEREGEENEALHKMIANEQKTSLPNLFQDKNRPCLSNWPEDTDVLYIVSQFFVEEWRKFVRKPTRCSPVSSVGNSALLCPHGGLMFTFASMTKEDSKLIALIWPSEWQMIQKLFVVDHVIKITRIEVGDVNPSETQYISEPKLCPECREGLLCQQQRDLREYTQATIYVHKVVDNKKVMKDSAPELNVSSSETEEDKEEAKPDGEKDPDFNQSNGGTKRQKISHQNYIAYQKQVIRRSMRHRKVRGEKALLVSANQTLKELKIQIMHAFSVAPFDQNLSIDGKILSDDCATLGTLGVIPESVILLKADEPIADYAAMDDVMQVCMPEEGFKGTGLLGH
How it was run: as §1

USP5 = target: T4, USP5 (UniProt P45974)
T4 sequence (whole entry): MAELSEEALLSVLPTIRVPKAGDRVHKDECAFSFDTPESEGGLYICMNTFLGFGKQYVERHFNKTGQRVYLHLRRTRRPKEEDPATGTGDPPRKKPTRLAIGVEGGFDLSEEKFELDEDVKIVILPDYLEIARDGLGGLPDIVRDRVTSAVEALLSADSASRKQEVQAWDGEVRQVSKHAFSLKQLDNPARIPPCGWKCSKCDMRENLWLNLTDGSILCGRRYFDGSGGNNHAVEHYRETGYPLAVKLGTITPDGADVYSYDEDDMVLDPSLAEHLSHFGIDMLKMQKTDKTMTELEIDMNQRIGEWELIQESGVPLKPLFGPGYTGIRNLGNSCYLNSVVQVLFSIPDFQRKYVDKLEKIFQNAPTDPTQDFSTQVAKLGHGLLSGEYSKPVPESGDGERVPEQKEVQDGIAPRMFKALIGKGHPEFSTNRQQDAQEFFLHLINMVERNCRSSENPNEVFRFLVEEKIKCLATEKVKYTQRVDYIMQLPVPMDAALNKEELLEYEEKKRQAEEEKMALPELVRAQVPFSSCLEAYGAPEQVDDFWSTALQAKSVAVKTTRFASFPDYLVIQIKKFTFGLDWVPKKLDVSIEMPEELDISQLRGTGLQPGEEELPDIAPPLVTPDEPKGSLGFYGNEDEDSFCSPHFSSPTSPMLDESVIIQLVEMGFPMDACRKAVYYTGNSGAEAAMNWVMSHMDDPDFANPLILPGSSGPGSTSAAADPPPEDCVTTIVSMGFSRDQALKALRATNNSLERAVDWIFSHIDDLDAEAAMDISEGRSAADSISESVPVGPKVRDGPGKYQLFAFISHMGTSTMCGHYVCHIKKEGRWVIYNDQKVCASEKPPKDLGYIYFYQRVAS
How it was run: as §1

USP54 = USP54 (UniProt Q70EL1)
How it was run: as §1

USP7 = USP7 (UniProt Q93009)
How it was run: as §1

USP8 = target: T5, USP8 (UniProt P40818)
T5 sequence (whole entry): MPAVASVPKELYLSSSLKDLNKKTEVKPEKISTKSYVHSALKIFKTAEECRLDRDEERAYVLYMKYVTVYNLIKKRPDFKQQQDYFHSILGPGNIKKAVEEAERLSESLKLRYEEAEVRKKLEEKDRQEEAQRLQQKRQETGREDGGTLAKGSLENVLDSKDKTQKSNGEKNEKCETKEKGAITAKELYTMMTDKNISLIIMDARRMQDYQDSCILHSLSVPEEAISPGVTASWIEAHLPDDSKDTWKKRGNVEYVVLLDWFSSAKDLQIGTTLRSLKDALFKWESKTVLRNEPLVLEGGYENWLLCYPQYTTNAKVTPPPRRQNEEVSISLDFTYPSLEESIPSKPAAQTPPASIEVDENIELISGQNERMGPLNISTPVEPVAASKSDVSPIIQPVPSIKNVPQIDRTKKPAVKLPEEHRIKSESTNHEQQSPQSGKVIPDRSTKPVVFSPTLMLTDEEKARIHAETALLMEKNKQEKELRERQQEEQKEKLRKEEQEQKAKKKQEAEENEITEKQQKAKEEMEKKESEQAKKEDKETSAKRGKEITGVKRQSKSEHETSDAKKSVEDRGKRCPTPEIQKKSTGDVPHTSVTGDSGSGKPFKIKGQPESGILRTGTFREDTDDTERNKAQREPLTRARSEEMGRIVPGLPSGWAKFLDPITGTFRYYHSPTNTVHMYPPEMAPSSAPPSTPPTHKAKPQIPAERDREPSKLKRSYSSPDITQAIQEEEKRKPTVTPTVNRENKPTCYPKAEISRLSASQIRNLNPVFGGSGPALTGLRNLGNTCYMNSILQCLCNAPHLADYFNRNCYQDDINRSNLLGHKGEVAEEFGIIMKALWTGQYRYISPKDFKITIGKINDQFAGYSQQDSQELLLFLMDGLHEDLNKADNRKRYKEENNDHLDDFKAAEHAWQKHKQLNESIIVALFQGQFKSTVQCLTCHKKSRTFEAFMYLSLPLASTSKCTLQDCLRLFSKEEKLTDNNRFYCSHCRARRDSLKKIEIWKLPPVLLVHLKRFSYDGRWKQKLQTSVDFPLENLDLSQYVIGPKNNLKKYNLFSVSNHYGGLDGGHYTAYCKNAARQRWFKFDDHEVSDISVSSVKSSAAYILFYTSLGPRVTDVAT
How it was run: as §1

Measured: log2 ratio of Biotin-Ahx-Ub-VS probe labelling

USP54, sequence (Q70EL1 whole entry): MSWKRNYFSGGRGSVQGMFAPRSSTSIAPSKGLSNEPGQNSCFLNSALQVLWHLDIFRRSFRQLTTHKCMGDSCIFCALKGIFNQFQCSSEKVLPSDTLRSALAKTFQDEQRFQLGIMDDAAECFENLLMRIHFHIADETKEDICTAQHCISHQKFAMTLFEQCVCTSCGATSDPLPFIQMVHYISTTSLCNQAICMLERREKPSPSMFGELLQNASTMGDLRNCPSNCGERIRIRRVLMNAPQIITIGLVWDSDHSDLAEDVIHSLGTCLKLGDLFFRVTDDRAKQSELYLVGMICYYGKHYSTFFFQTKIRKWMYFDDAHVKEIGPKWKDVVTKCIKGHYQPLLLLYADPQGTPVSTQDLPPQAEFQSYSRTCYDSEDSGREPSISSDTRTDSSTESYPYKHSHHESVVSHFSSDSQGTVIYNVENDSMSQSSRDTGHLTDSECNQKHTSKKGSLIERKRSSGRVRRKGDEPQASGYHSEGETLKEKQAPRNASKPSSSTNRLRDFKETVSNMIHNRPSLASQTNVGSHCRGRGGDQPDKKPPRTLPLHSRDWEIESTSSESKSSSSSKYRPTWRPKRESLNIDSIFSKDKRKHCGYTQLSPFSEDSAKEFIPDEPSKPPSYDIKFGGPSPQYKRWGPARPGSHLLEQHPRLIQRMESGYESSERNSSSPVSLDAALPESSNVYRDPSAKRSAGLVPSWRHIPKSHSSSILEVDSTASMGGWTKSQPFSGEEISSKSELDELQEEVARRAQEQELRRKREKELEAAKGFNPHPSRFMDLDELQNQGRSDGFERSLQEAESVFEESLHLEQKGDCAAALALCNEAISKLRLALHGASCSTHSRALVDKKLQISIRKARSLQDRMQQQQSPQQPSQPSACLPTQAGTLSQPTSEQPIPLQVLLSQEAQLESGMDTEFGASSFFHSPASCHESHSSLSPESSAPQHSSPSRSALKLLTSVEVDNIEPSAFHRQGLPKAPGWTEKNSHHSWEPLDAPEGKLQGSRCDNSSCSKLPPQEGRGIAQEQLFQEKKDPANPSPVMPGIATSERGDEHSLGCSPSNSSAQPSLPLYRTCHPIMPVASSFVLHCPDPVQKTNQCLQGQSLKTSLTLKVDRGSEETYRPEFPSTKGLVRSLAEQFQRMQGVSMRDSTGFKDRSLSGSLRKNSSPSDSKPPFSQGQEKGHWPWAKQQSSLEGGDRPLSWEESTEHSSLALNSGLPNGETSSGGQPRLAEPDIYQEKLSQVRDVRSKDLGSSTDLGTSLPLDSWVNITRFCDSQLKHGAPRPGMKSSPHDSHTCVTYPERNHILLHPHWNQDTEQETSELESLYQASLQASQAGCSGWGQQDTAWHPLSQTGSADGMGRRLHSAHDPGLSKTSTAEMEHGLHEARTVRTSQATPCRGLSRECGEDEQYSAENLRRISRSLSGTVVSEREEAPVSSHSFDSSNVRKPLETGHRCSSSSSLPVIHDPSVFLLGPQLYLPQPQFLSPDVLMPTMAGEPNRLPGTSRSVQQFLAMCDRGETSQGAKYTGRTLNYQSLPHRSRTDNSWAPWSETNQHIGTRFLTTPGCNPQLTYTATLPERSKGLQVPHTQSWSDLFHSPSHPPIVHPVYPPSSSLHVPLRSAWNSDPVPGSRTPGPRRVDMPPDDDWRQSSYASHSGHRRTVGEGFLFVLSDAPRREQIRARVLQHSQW
USP7, sequence (Q93009 whole entry, looked up): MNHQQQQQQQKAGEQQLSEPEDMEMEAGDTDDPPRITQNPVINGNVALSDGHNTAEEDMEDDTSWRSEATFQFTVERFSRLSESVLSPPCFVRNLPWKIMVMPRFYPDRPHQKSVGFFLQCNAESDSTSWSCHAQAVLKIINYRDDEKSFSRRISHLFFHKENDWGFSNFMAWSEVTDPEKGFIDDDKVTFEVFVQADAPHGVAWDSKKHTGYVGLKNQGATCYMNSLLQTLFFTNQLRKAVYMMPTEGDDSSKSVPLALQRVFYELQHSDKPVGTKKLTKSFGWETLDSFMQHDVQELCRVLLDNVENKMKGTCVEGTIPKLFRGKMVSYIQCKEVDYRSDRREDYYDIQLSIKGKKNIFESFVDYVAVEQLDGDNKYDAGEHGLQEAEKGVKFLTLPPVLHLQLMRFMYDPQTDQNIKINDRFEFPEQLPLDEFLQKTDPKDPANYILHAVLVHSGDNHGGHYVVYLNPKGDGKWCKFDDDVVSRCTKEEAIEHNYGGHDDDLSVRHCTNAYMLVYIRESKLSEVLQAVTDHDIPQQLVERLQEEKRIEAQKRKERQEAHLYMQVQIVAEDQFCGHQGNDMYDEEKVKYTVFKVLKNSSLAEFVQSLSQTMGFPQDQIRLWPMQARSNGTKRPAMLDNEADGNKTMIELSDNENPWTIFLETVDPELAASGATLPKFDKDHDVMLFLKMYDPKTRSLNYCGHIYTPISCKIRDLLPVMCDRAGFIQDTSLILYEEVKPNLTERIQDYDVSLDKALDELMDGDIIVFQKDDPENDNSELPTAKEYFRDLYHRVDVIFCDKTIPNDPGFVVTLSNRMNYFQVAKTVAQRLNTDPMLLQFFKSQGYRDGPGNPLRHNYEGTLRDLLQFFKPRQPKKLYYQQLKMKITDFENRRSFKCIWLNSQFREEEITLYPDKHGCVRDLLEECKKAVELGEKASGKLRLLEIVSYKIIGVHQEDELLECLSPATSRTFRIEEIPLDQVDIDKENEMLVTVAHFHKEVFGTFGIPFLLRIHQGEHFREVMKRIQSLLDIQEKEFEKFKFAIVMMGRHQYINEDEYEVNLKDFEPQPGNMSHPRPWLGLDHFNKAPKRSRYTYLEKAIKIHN
USP46, sequence (P62068 whole entry): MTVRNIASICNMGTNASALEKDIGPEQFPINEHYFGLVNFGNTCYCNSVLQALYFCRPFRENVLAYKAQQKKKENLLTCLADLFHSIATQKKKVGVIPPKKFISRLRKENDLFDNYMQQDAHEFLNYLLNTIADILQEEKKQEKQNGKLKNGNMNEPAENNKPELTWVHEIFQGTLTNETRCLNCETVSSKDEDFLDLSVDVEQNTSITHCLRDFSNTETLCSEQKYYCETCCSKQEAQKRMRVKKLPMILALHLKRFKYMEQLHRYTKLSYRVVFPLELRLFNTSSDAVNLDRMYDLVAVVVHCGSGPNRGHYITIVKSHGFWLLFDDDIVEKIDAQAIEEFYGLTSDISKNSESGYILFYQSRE

O=C(CCl)NCCC1COCCO1 (stereo not drawn)
inactive: USP42 0.357 | USP46 -0.000444 | USP47 -0.101 | USP48 -0.171 | USP5 -0.0923 | USP54 0.157 | USP7 -0.157 | USP8 -0.26
